This note sets out measurements from PubChem BioAssay AID588683 (Broad Institute, 2011).

Potency and affinity values are given separately. Activity calls are given as the source filed them. No rule for the calls is given here.

The target in the assay is Kelch-like ECH-associated protein 1 (Homo sapiens) + Nuclear factor erythroid 2-related factor 2 (Homo sapiens) (UniProt Q14145+Q16236). As to the kind of experiment: disruptors of Keap1 binding to Nrf2 peptide – biochemical, fluorescence polarization, cherry-picked samples, dose response (AID 588683).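 Also: Kelch domain of Keap1 binding a fluorescein-labelled 9mer Nrf2 peptide; more negative means stronger inhibition of peptide binding.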 Particulars: plate reader; series mostly up to 26 µM; activity change, negative = inhibition: at the top concentration. On the technique in general: Fluorescence polarisation rises when a labelled molecule tumbles more slowly, as on binding a larger partner.
Sequence of Kelch-like ECH-associated protein 1 (Homo sapiens) + Nuclear factor erythroid 2-related factor 2 (Homo sapiens) (Q14145 whole entry, looked up, the tested form may be a part): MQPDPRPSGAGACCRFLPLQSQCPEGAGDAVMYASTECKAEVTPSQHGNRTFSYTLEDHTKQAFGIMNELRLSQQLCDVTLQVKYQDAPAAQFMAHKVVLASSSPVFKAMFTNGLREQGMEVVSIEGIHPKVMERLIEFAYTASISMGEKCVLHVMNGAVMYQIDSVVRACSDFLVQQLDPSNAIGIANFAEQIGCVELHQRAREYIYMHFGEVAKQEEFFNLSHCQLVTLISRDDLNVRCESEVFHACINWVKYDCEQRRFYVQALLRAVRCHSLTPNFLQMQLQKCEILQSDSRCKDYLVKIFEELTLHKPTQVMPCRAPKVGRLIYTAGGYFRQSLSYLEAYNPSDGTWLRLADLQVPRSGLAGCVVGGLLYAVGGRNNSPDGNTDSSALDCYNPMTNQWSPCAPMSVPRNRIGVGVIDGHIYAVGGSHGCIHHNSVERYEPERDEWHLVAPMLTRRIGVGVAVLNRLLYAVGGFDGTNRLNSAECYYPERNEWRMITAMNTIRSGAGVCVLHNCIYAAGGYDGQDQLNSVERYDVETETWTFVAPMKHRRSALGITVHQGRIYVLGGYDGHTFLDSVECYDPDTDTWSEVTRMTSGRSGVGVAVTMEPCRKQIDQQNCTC
Sequence of Kelch-like ECH-associated protein 1 (Homo sapiens) + Nuclear factor erythroid 2-related factor 2 (Homo sapiens) (Q16236 whole entry, looked up, the tested form may be a part): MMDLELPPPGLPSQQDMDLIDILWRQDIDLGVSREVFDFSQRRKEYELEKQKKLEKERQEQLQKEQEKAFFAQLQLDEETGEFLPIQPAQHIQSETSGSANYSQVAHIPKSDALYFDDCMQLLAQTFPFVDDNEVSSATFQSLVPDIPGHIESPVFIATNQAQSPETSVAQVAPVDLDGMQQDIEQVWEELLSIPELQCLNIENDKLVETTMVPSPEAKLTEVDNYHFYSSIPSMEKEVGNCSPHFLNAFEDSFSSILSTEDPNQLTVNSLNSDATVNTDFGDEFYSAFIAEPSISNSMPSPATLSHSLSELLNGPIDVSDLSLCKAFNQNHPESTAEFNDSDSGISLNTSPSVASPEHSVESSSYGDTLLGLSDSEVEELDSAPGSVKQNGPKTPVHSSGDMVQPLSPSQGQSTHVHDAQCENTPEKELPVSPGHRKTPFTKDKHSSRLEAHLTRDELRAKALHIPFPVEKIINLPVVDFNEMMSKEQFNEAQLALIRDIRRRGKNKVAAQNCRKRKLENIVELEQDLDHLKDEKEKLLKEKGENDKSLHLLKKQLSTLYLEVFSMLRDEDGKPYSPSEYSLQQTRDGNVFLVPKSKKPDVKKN
`O=C(O)c1cccc2c1NC(C(=O)O)C1CC(Sc3ccccc3[N+](=O)[O-])C(Cl)C21` (stereo unspecified): the “activity change, negative = inhibition” value is -8.32% (inactive).
Turning to `Cn1cc(/C=C2\C(=O)NC(=O)N(c3ccccc3)C2=O)c2ccccc21`, the “activity change, negative = inhibition” value was -8.02% (inactive).
Turning to `Cc1cc(C=C2C(=O)NC(=O)NC2=O)c(C)n1-c1cccnc1`, the “activity change, negative = inhibition” value was -6.36% (inactive).
Consider `CCOC(=O)c1c(/N=C/c2c(O)n(-c3cccc(C)c3)c(=O)[nH]c2=O)sc2c1CCCC2`, for which the “activity change, negative = inhibition” value is 15.4% (inactive).
As for `COc1ccc(-n2c(CNCCc3ccc(C)cc3)nc3ccccc3c2=O)cc1`, the “activity change, negative = inhibition” value is -0.955% (inactive).
As for `COCCNC(=O)Cn1cc(/C=C2\C(=O)NC(=O)N(c3cccc(C)c3C)C2=O)c2ccccc21`, the “activity change, negative = inhibition” value is 5.42% (inactive).
As to `CCn1cc(C=C2C(=O)NC(=O)NC2=O)c2ccccc21`, the “activity change, negative = inhibition” value was 32% (inactive).
Turning to `CCCCc1ccc(C(=O)O)nc1`, the “activity change, negative = inhibition” value is 1.5% (inactive).
The result for `CN1/C(=C\C=C2C(=O)NC(=O)NC2=O)C(C)(C)c2ccccc21` reads 211% (inactive).
In the case of `CC1(O)CCN2C(=O)CCc3cccc1c32` (stereo unspecified), the “activity change, negative = inhibition” value is 34.6% (inactive).
Consider `CN1CC=C2C(C#N)=C(N)C(C#N)(C#N)C(c3ccncc3)C2C1` (stereo unspecified), for which the “activity change, negative = inhibition” value was -17.4% (inactive).
